A selection: hits, their analogues and other compounds. The true share with any hit is near 4.8%.
Hsp70 act: Hsp70 transcriptional activators, primary screen, cell-based, HeLa, Hsp70 promoter luciferase, luminescence, 10 µM | 200,000 tested, 0.04% active | activation, % at 10 µM | HeLa Hsp70 promoter luciferase reporter; scaled: vehicle 0, proteasome-inhibitor control 100%;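 active = activation above the mean across all tested compounds plus 3 SD, cutoff set per campaign, cut at about 5.5% in these data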;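 note: 100% = MG132 at 30 µM as the positive control and 0% = DMSO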
STAT1 act: STAT1 signaling activators, primary screen, cell-based, HTS, luciferase reporter; activation (% of control), % at 5.5 µM; AID 932, 2007; 200,000 tested, 2.6% active; NIH 3T3 STAT1-luciferase reporter, IFN-gamma, luminescence; 100% = IFN-gamma alone, no compound;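 active = activation above the screen-wide mean activation plus 3 SD, cut at about 130% in these data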;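 note: raw ratio to IFN-gamma control signal so 100% means no change and 0% no light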
NF-kB neuron act: activators of NF-kB expression in neurons, primary screen, cell-based, HTS. human neuronal cells, NF-kB reporter expression; active compounds read high. fold change at 12.5 µM. 190,000 tested, 1.6% active. AID 1239, 2008; in the data active = fold change above about 3.3
APP 5UTR inh: inhibitors of APP translation via 5'UTR reporter, primary screen, APP 5'UTR luciferase, SH-SY5Y cells. inhibition, % at 2 µM. SH-SY5Y APP 5'UTR-luciferase reporter, luminescence. 190,000 tested, 0.82% active. AID 1285, 2008;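 active = inhibition above a set limit, derived from the sample mean plus 3 SD, cut at about 45% in these data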
APP 5'UTR act: activators of APP 5'UTR luciferase reporter, primary screen, SH-SY5Y cells; AID 1276, 2008; 190,000 tested, 1% active; activation, % at 2 µM; SH-SY5Y APP 5'UTR luciferase reporter, luminescence; zero percent = DMSO vehicle wells;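 active = activation above a set limit, based on mean plus 3 SD of controls, cut at about 140% in these data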
Wee1 degr inh: Wee1 degradation inhibitors, primary screen, cell-based, HeLa, Wee1K328M-luciferase, luminescence; HeLa Luc-Wee1K328M stability; 100% = proteasome inhibitor MG132 effect; reporter increase, % at 5 µM; 220,000 tested, 1.2% active; Wee1-like protein kinase (Homo sapiens), P30291;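 active = activation above the mean of all tested compounds plus 3 SD, set per screening run, cut at about 8.8% in these data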;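 note: cells exposed to compound for 20 h before luminescence read; 0% = DMSO alone and 100% = MG132 at 30 µM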
Numbers without * were called inactive; / = no result shown.

SMILES | Hsp70 act | STAT1 act | NF-kB neuron act | APP 5UTR inh | APP 5'UTR act | Wee1 degr inh
CC(C)CC(NC(=O)c1ccc(C#CC(C)(C)O)s1)C(=O)O (configuration not stated) | -0.1 | 99.0 | 1.02 | -2.5 | 2.5 | -4.9
O=C(CCn1c(=S)oc2ccccc21)NC1CCCCC1 | / | / | / | / | / | 5.5
Cc1c(-c2ccc(Br)cc2)nc2ccccn12 | -0.1 | 148.1* | 2.36 | -128.6 | 128.6 | 6.1
CCC(C)C(=O)Nc1c2c(nc3c1CCC3)CCCC2 (configuration not stated) | -0.2 | 98.5 | 0.99 | 14.6 | -14.6 | -0.8
CNc1nnc(-c2ccncc2)s1 | 0.4 | 104.6 | 1.08 | -8.1 | 8.1 | 2.2
O=C(O)C1CCCCC1C(=O)NCc1ccc2c(c1)OCO2 (configuration not stated) | -0.2 | 96.2 | 1.24 | -8.5 | 8.5 | -3.3
CC(=O)Nc1cc(C(=O)N2CCc3ccccc3C2)ccc1Sc1ccc(F)cc1 | -0.1 | 106.3 | 1.16 | 4.5 | -4.5 | 3.5
O=C(NC1CCCCCC1)C(=S)NCCc1ccccc1 | 0.1 | 104.7 | 1.48 | 21.8 | -21.8 | 0.7
O=C(/C=C/c1ccnc2ccccc12)c1cccs1 | 0.0 | 102.8 | 1.02 | -182.7 | 182.7* | 1.7
CCCCn1nnc(NC(=O)c2ccc(-c3ccccc3)cc2)n1 | 0.1 | 100.2 | 1.33 | -19.3 | 19.3 | -2.9
CCCNC(=O)c1cc(-c2ccco2)on1 | 0.2 | 119.7 | 4.94* | -49.7 | 49.7 | 1.4
CCc1ccc(-c2cc(C(=O)N/N=C/c3c[nH]c4ccccc34)[nH]n2)cc1 | -0.1 | 94.2 | 0.63 | -208.4 | 208.4* | 2.2
Clc1cc(Br)ccc1OCCN1CCOCC1 | -0.4 | 109.0 | 1.3 | -8.9 | 8.9 | 1.2
CCCC(=O)Nc1cc(=O)n(C)c(=O)n1C | -0.3 | 95.4 | 1.64 | -35.4 | 35.4 | 0.3
O=C(CN1C(=O)c2ccccc2S1(=O)=O)Nc1ccc(S(=O)(=O)N2CCCCC2)cc1 | -0.1 | 88.1 | 1.13 | 3.5 | -3.5 | 9.1*
COc1ccc2o/c(=N\O)c(C(=O)Nc3ccc(C)cc3)cc2c1 | 0.3 | 83.6 | 1.31 | -20.6 | 20.6 | 3.2
O=C(N/N=C/c1ccccn1)c1ccc(Br)cc1 | -0.4 | 133.6* | 0.46 | -5.6 | 5.6 | -0.4
O=C(NNC(=O)C1CC2CCC1C2)c1sc2ccccc2c1Cl (configuration not stated) | 0.1 | 129.7* | 0.73 | -43.1 | 43.1 | 0.9
CC(C)c1nnc(NC(=O)c2ccc3c(c2)OCO3)s1 | 4.8 | 79.4 | 4.77* | -147.9 | 147.9* | 2.4
Cc1cccc(CSc2ccc(-c3ccco3)nn2)c1 | -0.2 | 133.4* | 1.64 | -49.1 | 49.1 | 4.2
CCn1c(/C=C/c2ccccc2)nc2ccccc2c1=O | -0.2 | 105.2 | 0.89 | 0.2 | -0.2 | -3.0
Cc1sc2ncnc(OCc3nnc(-c4cccs4)o3)c2c1C | -0.3 | 97.0 | 1.32 | 6.0 | -6.0 | -3.3
Cc1ccc(C(=O)Cn2cnc3ccccc3c2=O)cc1 | 0.7 | 132.9* | 2.39 | -89.9 | 89.9 | -0.2
Oc1ccccc1-c1cc(-c2ccco2)[nH]n1 | 0.1 | 102.5 | 3.94* | -114.8 | 114.8 | 1.1
O=C(COC(=O)/C=C/c1ccccc1Cl)NCc1ccccc1 | -0.1 | 100.2 | 1.2 | 9.3 | -9.3 | 0.3
Cc1ccc(C(=O)CSc2nsc(C)c2C#N)cc1 | -0.2 | 108.8 | 6.04* | -156.3 | 156.3* | -0.3
FC(F)(F)c1cnc(-c2cnc3c(-c4ccc(Cl)cc4)cnn3c2)c(Cl)c1 | -0.3 | 101.4 | 1.01 | -9.4 | 9.4 | -0.9
Cc1cc(C(=O)N/N=C/c2cccc([N+](=O)[O-])c2O)n[nH]1 | -0.1 | 102.1 | 1.23 | 6.2 | -6.2 | -0.1
Oc1ccc(Cl)cc1-c1cc(-c2cccc(Br)c2)n[nH]1 | -0.1 | 100.0 | 1.29 | -8.6 | 8.6 | 1.4

Compound activity: PubChem, several laboratories
